# Source: PubChem BioAssay (several laboratories)
# A selection: hits, their analogues and other compounds. The true share with any hit is near 5.4%.
# JMJD2C inh = blocks human GASC-1 demethylase activity. Q9H3R0. GST-JMJD2C(1-420) H3K9me3 demethylation, DELFIA europium. inhibition, % at 2.35 µM. 0.069% of 330,000 active. AID 2099;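 active means more than half of a compound's replicate wells show inhibition beyond 50%, single wells judged on their own value; inconclusive means some, but no more than half, of replicates pass 50% inhibition; inactive means no replicate passes 50% inhibition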;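 further: signal counts dimethyl H3K9 product captured on neutravidin plate; 0% = median of DMSO wells and 100% = 0.3 times that DMSO median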
# Target sequence (Q9H3R0 1-420 limits assumed): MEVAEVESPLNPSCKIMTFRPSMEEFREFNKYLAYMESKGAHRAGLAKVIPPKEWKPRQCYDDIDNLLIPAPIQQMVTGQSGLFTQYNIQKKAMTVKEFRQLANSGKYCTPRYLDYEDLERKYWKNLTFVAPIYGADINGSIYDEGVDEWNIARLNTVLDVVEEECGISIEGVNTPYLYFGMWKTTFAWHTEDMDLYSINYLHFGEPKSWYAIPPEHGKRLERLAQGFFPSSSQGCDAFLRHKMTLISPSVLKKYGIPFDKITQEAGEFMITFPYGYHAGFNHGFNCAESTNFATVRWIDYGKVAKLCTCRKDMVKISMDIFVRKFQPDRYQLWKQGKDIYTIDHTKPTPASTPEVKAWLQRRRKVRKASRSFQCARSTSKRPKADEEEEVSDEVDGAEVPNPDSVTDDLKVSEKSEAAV
# ALR H2O2 inh = inhibitors of human sulfhydryl oxidase ALR. purified ALR, DTT oxidation, H2O2 HRP-luminol luminescence. inhibition, % (no concentration beside the values). 3.8% of 290,000 active;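 active means mean replicate inhibition above about 79%, with every replicate also reaching it, limit read from the data; inconclusive means only one of the two criteria met; inactive means mean below limit and not every replicate reaching it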
# M18AAP inhibitor = blocks P. falciparum M18 aspartyl aminopeptidase; recombinant PfM18AAP, H-Glu-NHMec fluorogenic cleavage; inhibition, % at 7.35 µM; 1.2% of 290,000 active; AID 1822;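 active means inhibition above the campaign mean inhibition over all tested compounds plus 3 SD, cut at about 28% in these data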;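 further: 0% = plate median of test compound wells and 100% = 2 mM ZnCl2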
# SMARCA2 act = activators of SMARCA2 function. 1% of 370,000 active. MG213 cells, MMTV-luciferase reporter, dexamethasone, overnight. activation, % at 9.1 µM; in the data active means activation above about 7.8%;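 further: 0% = vehicle wells and 100% = reference activator wells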
# Granule exo inh = blocks lytic granule exocytosis | TALL-104 LAMP-1 surface exposure, flow cytometry; cells stimulated with thapsigargin and PMA | inhibition, % at 10 µM | 0.66% of 360,000 active;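 active means inhibition above about 55%, limit read from the data; inconclusive means no clear call, values can overlap the other calls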
# MIN6 prolif = inducers of beta-cell replication in MIN6 cells. MIN6 cells proliferation, ATPlite luminescence, 48 h; cells starved in 0.2% serum; 100% = growth in 10% serum. proliferation, % at 10 µM. 0.29% of 330,000 active;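 active means compounds whose signal lies at least 3.5 SD above the mean of all wells on their plate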;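 further: 0% = DMSO-treated cells in low-serum medium and 100% = 10% serum control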
# Active calls of the source: *; ? = inconclusive; . = no result shown.
SMILES,JMJD2C inh,ALR H2O2 inh,M18AAP inhibitor,SMARCA2 act,Granule exo inh,MIN6 prolif
Cc1cccc(-c2nnc(SCC(=O)Nc3ccc(-c4nc5ccc(C)cc5s4)cc3)n2Cc2ccco2)c1,.,.,.,-5,.,.
COCc1cc(N2CCN(C(=O)OC(C)(C)C)C[C@H]2C)ccc1N1CC[C@H](O)C1,.,.,.,1,.,.
COc1ccc(NC2CCCN(C(=O)C3=NNC(=O)CC3)C2)cc1 (configuration not stated),.,.,.,-1,4,.
C(=C\c1ccccc1)/CN1CCN(C(c2nnnn2Cc2ccccc2)C2CC2)CC1 (configuration not stated),.,.,.,-6,12,.
CCOc1ccc(NC(=O)c2ccc(CN3CCc4ccccc4C3)cc2)cc1,4,-8,10,-2,-2,-3
Nc1ncc(-c2ccccc2)c(-c2ccc(O)cc2O)n1,5,98*,-9,-3,14,0
CCCCNC(=O)c1nc(-c2cc3ccccc3[nH]2)oc1-c1ccccc1,.,.,.,-3,7,.
N=c1c2c(-c3ccccc3)c(-c3ccccc3)n(CCc3ccccc3)c2ncn1C1CCC(O)CC1 (configuration not stated),.,.,.,2,.,.
Cc1ccc(N2C(=O)C3Sc4[nH]c(=O)sc4C(c4ccccc4)C3C2=O)cc1 (configuration not stated),8,29,24,0,1,-3
O=C(Nc1ccccc1)N1c2ccccc2SC1c1ccco1 (configuration not stated),.,.,.,-4,.,.
O=C(O)c1ccc(NC(=S)Nc2ccccc2)cc1,3,99*,-1,3,-1,0
CNC(=O)c1c(NC(=O)c2ccc(S(=O)(=O)N3CCCC3)cc2)sc2c1CCN(C(C)C)C2,-5,0,32*,0,.,1
CNC(=O)c1c(NC(=O)c2nc3ccccc3s2)sc2c1CCC2,1,97*,4,.,-3,0
COc1ccccc1-n1c([S-])c(C(=O)Nc2ccccc2C(F)(F)F)[n+]2ccc(C(=O)NCCO)cc12,-4,-22,6,0,63*,-1
CC(C)c1[nH]nc2c1C(c1ccccc1)N(c1ccccc1)C2=O (configuration not stated),.,.,.,0,.,.
CCCC(=O)OC(C(=O)Nc1cc(C(F)(F)F)ccc1Cl)c1ccccc1 (configuration not stated),?,2,-8,-1,-2,0
O=c1n(CCCN2CCN(c3cccc(Cl)c3)CC2)nc2ccccn12,-25,93*,1,-5,-8,1
Cc1ccc(/C=N/Nc2ccc3ccccc3n2)o1,.,99*,14,5,0,-7
COc1ccc(N/C=C/C(=O)c2ccc3c(c2)OCO3)cc1OC,-5,12,9,0,-1,-2
CCOC(=O)c1c(C)nc2ccccc2c1-c1ccccc1,9,-6,3,-1,2,0
COC(=O)C1=C(C)N(CCCC(=O)O)C(=O)NC1c1ccc(Cl)cc1 (configuration not stated),-8,1,.,1,17,-4
CC1CCN(S(=O)(=O)c2ccc(C(=O)Nc3nnc(-c4ccco4)o3)cc2)CC1,2,9,-6,-2,-5,-6
Cc1oc(-c2ccccc2Cl)nc1CS(=O)(=O)CC(=O)NC1CCCC1,-10,98*,1,4,1,11
Cc1oc(-c2ccccc2F)nc1CS(=O)CC(=O)NCc1ccc2c(c1)OCO2 (configuration not stated),7,99*,1,-1,1,2
Cc1ccc(-c2nnc(SCC(=O)Nc3nccs3)n2N)cc1,-8,66,7,-4,4,-2
SMILES,JMJD2C inh,ALR H2O2 inh,M18AAP inhibitor,SMARCA2 act,Granule exo inh,MIN6 prolif
Cc1cc(C)c2c(=O)[nH]c(SCC(=O)c3ccc(C)c(C)c3)nc2n1,-5,98*,-2,1,-6,-2
CC(C)(C)c1ccc(-c2nnc(SCC(=O)Nc3ccc4c(c3)OCCO4)n2-c2ccc(Cl)cc2)cc1,.,.,.,-3,.,.
C=CCOC(=O)C1=C(C)NC(=S)NC1/C=C/c1ccccc1 (configuration not stated),2,11,6,-1,66*,-7
O=C(CSc1nc(-c2ccc(Cl)cc2)cs1)Nc1cccc([N+](=O)[O-])c1,-1,2,4,-2,65*,-3
CN(C)S(=O)(=O)c1ccc(C(=O)N2CCN=C2SCc2cccnc2)cc1,-3,99*,24,1,2,-2
CC(=O)N1c2ccccc2S(=O)(=O)c2ccccc21,-5,8,.,-1,0,-3
